Experimental data as given in PubChem BioAssay (NCI).
“And” between values parts separate entries of the source, which are not always exact repeats. Equal values may be shown once. The panel holds about 79,000 compounds, 15% with a hit somewhere; the sample as a whole holds those more often. Unmarked numbers belong to inactive results. The source made the active and inactive calls. Cut-off read from the data, not from the text of the source: active = growth inhibition above about 70%; inactive = the rest.

Experiments:
[1] = NCI Yeast Anticancer Drug Screen. Data for the rad50 strain (AID 155);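 note: 0% = growth of vehicle-only cultures of the same strain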; conditions: S. cerevisiae rad50 strain growth inhibition; at 50.0 µM; hits give high values
Procedure, shortened: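 Yeast carrying a defined DNA repair defect were exposed to test compounds, and growth was compared with vehicle-treated controls to give percent inhibition.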

[2] = NCI Yeast Anticancer Drug Screen. Data for the mec2-1 strain (AID 157); conditions: S. cerevisiae mec2-1 strain, at 50.0 µM, hits give high values
Procedure, shortened: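 Mutant yeast (mec2-1) grown with compound; growth inhibition relative to vehicle control reported.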

[3] = NCI Yeast Anticancer Drug Screen. Data for the sgs1 mgt1 strain (AID 161);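 note: 0% = growth of cultures given vehicle only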; conditions: S. cerevisiae sgs1 mgt1 strain, at 50.0 µM, hits give high values
Procedure, shortened: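 Compounds are added to genetically altered yeast, and growth is compared with cultures given vehicle alone to give percent inhibition.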

[4] = NCI Yeast Anticancer Drug Screen. Data for the cln2 rad14 strain (AID 165);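 note: 0% = growth equal to vehicle treated cultures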; conditions: S. cerevisiae cln2 rad14 strain, at 50.0 µM, hits give high values
Procedure, shortened: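 Readout is yeast growth inhibition versus vehicle-treated controls, using a strain with cln2 and rad14 alterations exposed to compound.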

[5] = NCI Yeast Anticancer Drug Screen. Data for the bub3 strain (AID 167); conditions: S. cerevisiae bub3 mutant strain, at 50.0 µM, hits give high values
Procedure, shortened: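 Compounds were applied to a genetically altered yeast strain carrying a cell-cycle control defect. Growth inhibition was scored against vehicle-treated controls.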

[6] = NCI Yeast Anticancer Drug Screen. Data for the mlh1 rad18 strain (AID 175); conditions: S. cerevisiae mlh1 rad18 strain growth inhibition; at 50.0 µM; hits give high values
Procedure, shortened: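 Genetically defined yeast (DNA repair-deficient) exposed to compounds; growth inhibition determined relative to vehicle.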

Row | Compound | growth inhibition [1] | growth inhibition [2] | growth inhibition [3] | growth inhibition [4] | growth inhibition [5] | growth inhibition [6]
1 | Cc1cccc(N)c1N | 24.1% | -15.1% | 11.1% | 0.4% | -0.45% | 13.7%
2 | Oc1ccc(CCNCc2cc3c(cc2Br)OCO3)cc1 | 18.7% | 12% | -11.1% | 1.2% | 32.9% | 21.9%
3 | Nc1nc(N)c2cnnn2n1 | 18.1% | -13.2% | 17.3% | 11.9% | 4.05% | 20.8%
4 | CC(=N\O)/C(C)=N/O.CC(=N\O)/C(C)=N/O.[Ni] | -5.1% | 3.6% | -7.35% | 0.95% | 5.4% | -10.9%
5 | COc1ccc(C[As+](c2ccccc2)(c2ccccc2)c2ccccc2)cc1 | 97.8% (active) | 98.3% (active) | 97.4% (active) | 97% (active) | 93% (active) | 97.2% (active)
6 | CC(=O)OC1CC2(C)C3(CO3)C1OC1C=C(C)C(=O)C(O)C12CO (stereo not drawn) | -10.4% | -3.95% | 2.75% | 26.5% | 8.7% | 11.3%
7 | O=[N+]([O-])c1cc(Cl)ccc1O | 0.2% | -5.65% | -6.5% | 14.2% | -7.15% | 3.75%
8 | NC(Cc1ccccc1)c1nccs1 (stereo not drawn) | -8.95% | -26.6% | -7.65% | 11.2% | -30.1% | -2.6%
9 | CCOC(=O)C1=C(C)N2CCCOC2(C)C(C(=O)OC)C1c1cccc([N+](=O)[O-])c1 (stereo not drawn) | 38% | 10.8% | -6.5% | 18.5% | -34.6% | 27.8%
10 | O=P(O)(O)c1ccccc1 (tested in a mixture with another compound) | -28.9% | -6.45% | -15.2% | -35.1% | -31.9% | 2.7%
11 | CCN1C[C@]2(C)CC[C@H](O)C34C1C(C[C@@H]32)[C@@]1(O)CC[C@H]2C[C@@H]4[C@@H]1[C@H]2O | 19.4% | 1.15% | -1.45% | 23.8% | 6.7% | 31.2%
12 | CN1CCCC2(CCCc3ccccc32)C1 (stereo not drawn) | 14.2% | -33.1% | -25.9% | 15.3% | -13.3% | -5.2%
13 | C(=C/[PH+](c1ccccc1)c1ccccc1)/[PH+](c1ccccc1)c1ccccc1.[C-]#[O+].[C-]#[O+].[C-]#[O+].[C-]#[O+].[C-]#[O+].[Mo+2].[Mo+4].[c-]1[c-][c-][cH-][c-]1.[c-]1[c-][c-][cH-][c-]1 | 91.6% (active) | 93.5% (active) | 93.5% (active) | 92.2% (active) | 92.9% (active) | 91.2% (active)
14 | Cc1[nH]cc2c1C(c1ccccc1F)=NCC(=O)N2 | 19.7% | -3.5% | 17.4% | -13.7% | 8.4% | 0.1%
15 | C=CCC1(OC(C)=O)CCC2C3CCC4CC=CCC4(C)C3CCC21C (stereo not drawn) | -9.9% | 4.5% | -8.85% | -51.4% | 1% | -9.4%
16 | COc1cc(C2c3cc4c(cc3OC(NCCO)C2C)OCO4)cc(OC)c1O (stereo not drawn) | 6.1% | -11.5% | -14.3% | 9.25% | -18.1% | -0.65%
17 | c1ccc2c(c1)[Se]c1ccccc1[Se]2 | -14.2% | -22.8% | 0.65% | 8.55% | 23.1% | -7.45%
18 | OCC1C(/C=C/c2ccoc2)ON2CCCC12 (stereo not drawn) | -16.6% | -0.5% | -8.05% | 26.6% | 18.1% | -27.6%
19 | C=CP(=O)(OCCCl)OCCCl | 24.5% | -0.7% | 2.3% | 18.1% | -1.6% | 12.9%

Row | Compound | growth inhibition [1] | growth inhibition [2] | growth inhibition [3] | growth inhibition [4] | growth inhibition [5] | growth inhibition [6]
20 | CC(C)=NNC1=NC(CC(C)C)P(=O)(NCCCCNP2(=O)SC(NN=C(C)C)=NC2CC(C)C)S1 (stereo not drawn) | -5.25% | 17.5% | 11.1% | -18.2% | -11.3% | 6.15%
21 | N#CC1C(=O)c2ccccc2C1=O | -1.4% | 4.15% | 1.6% | -3.35% | 12.8% | -1.85%
22 | O=C1[C@@H]2[C@H](C(=O)N1c1ccccc1)[C@H]1CC[C@H]2N1C(=O)c1ccccc1 | 18.9% | 17.4% | 2.2% | 2.75% | 13.2% | 6.5%
23 | C=C(C)CC1(CC)C(=O)NC(=S)NC1=O | -11.8% and -1.6% | -21.6% and -1.3% | 0.35% | 6% | -5.6% | -13.4% and 12.1%
24 | C[N+](C)(C)C | -0.3% and 4.95% and -7% | 14.2% and -39% and -9.3% | -5.75% and -25.2% and 8.3% | -16.5% and 6.35% and 2.35% | 21.4% and -8.1% and 8.75% | -1.65% and -19.1% and -2.9%
25 | CCOC(=O)C1(C#N)C(C#N)(C#N)C12CCCCC2 (stereo not drawn) (tested in a mixture with another compound) | 36.5% | 10.1% | 56% | 4.9% | 33.8% | 23.2%
26 | CSC(SC)=C1C(=O)NC(=O)NC1=O | -11.8% | 1.65% | 1.7% | 10.2% | -10.1% | -16.4%
27 | CC1(C)OCC(C2NC2C2COC(C)(C)O2)O1 (stereo not drawn) | -4.55% | -6.85% | -11.1% | -40.4% | -10.9% | 6.5%
28 | Cc1ccc2nc(NC(=O)C(=O)C3C(=O)NC(=S)NC3=O)sc2c1 | -2.75% | -19.1% | 2.85% | 2.4% | -8.95% | -40%
29 | Cc1cc(Cl)ccc1[NH-].Cc1cc(Cl)ccc1[NH-].[Cl][Pt+2][Cl] | 35.3% | 12.6% | 30.8% | 2.05% | 18.3% | 30.2%
30 | CC1CCC2NCCNC2C1 (stereo not drawn) | 2.45% | 6.65% | -8.9% | 5.35% | 0.65% | 23.4%
31 | CC1(C(=O)O)C2[Se]c3cc[se]c3C2C1(C)C(=O)O (stereo not drawn) | -2.5% | 9.8% | -8.15% | -20.8% | 1% | -4.7%
32 | CCOC(CP(=O)(OCC)OCC)OCC | -13.2% and 8.45% | -26.2% and -14.3% | -16.2% and 4.65% | 16.2% and 15.7% | 3.65% and 6.5% | -25.4% and 14.4%
33 | Cc1cc(C)n(-c2nc3ccccc3c(=O)n2-c2ccccc2)n1 | -2.9% | -2.75% | -14.5% | 0.4% | -7.75% | -16.9%
34 | COc1cc(C2CNCc3cc(OC)c(O)cc32)ccc1O (stereo not drawn) | 0.05% | -7.1% | -11.1% | -17.8% | -9.85% | 1.2%
35 | C=C(C)C1C2CC3(C)C4(CO4)C4OC4C3(O)C1C(=O)O2 (stereo not drawn) | 13.3% | -16.4% | 14.8% | 4.2% | 5.35% | -47.2%
36 | CSCCC(NP(=S)(c1ccccc1)c1ccccc1)C(=O)O (stereo not drawn) | 17.4% | -3.1% | 0% | 16.9% | -1.8% | 9.5%
37 | O=C(O)c1ccc(Cl)c(Cl)c1 | 1.7% | -5.4% | 3.9% | -14.2% | 5.95% | 0.45%
38 | COc1cccc2c1C(=O)c1c(O)c3c(c(O)c1C2=O)CC(O)(C(C)=O)CC3OC1CC([N+](C)(C)C)C(O)C(C)O1 (stereo not drawn) | 97% (active) | 98.5% (active) | 97.9% (active) | 92.5% (active) | 98.3% (active) | 95.8% (active)
